# Unmarked numbers belong to inactive results. The source made the active and inactive calls.
# Assay: PSAC antagonists in infected red cells, primary screen, cell-based, P. falciparum Indochina, OD700, 1 h (AID 1154)
# Conditions: P. falciparum Indochina infected RBC osmotic lysis, higher = more signal, called active from +8 up or from −8 down
row,SMILES,z-score
1,O=C(NN=C1C[C@@H](O)[C@@H](O)[C@@H]2[C@@H]3C(=O)N(C[C@@H]4CCCO4)C(=O)[C@@H]3CC[C@H]12)OCc1ccccc1,1.35
2,COc1cccc([C@H]2Oc3ccc(OC)cc3C(=NO[C@@H](C)c3cn([C@H](CO)Cc4ccccc4)nn3)[C@@H]2O)c1,2.52
3,O=C1[C@H]2[C@H]3[C@H](O)[C@H](O)CC(=NOCc4ccccc4)[C@H]3CC[C@H]2C(=O)N1Cc1ccc2c(c1)OCO2,19.4 (active)
4,CC(C)CON=C1C[C@@H](O)[C@@H](O)[C@@H]2[C@@H]3C(=O)N(C4CCCCC4)C(=O)[C@@H]3CC[C@H]12,-0.172
5,CC(C)(C)N1C(=O)[C@H]2[C@H]3[C@H](O)[C@H](O)CC(=NO[C@@H]4O[C@H](CO)[C@@H](O)[C@H](O)[C@H]4O)[C@H]3CC[C@H]2C1=O,5.45
6,COC(=O)[C@H](C)NC(=O)CCC1CC(OC(=O)NCCc2ccc(F)cc2)CC2(CCCC(COC(=O)NCCC(C)C)O2)O1 (stereo not given in full),21.1 (active)
7,CC(=O)Nc1ccc([C@@H]2N[C@H](C(=O)O)CC[C@H]2C)cc1,-0.188
8,COc1ccc(O[C@H]2C=C[C@@H](c3ccccc3)O[C@@H]2CON=C(C)C)cc1,0.288
9,CO[C@H]1COC(=O)[C@@H](Cc2ccccc2)NC(=O)[C@@H](C)COC(=O)CCC[C@@H]1C,-1.19
10,CCOC(=O)NN=C1C[C@@H](O)[C@@H](O)[C@@H]2[C@@H]3C(=O)N([C@@H](C)c4ccccc4)C(=O)[C@@H]3CC[C@H]12,0.65
11,CO[C@H]1COC(=O)CCC[C@@H](C)[C@H](OC)COC(=O)[C@@H]2CCCN2C(=O)CC=C[C@@H]1C,-1.11
12,COc1cccc([C@H]2Oc3ccc(OC)cc3C(=NOC(C)CN3CCCCc4nc(C)c(C)cc43)[C@@H]2O)c1 (stereo not given in full),1.82
13,O=C1[C@H]2[C@H]3[C@H](O)[C@H](O)CC(=NOC[C@@H](O)COCc4ccco4)[C@H]3CC[C@H]2C(=O)N1Cc1ccccc1,0.376
14,COc1cccc([C@H]2Oc3ccc(OC)cc3C(=NOC[C@@H](O)[C@H]3O[C@@H]4OC(C)(C)O[C@@H]4[C@H]3O)[C@@H]2O)c1,5.05
15,Cn1c(=O)n2n(c1=O)[C@H]1[C@H](O)[C@@H]3O[C@@H]3C(=NOCc3ccccc3)[C@H]1CC2,-0.347

# From PubChem BioAssay
